# Screening data (PubChem)
# SENP7 inh – SENP7 protease inhibition; Q9BQF6; AID 434973; inhibition, % at 5 µM; hit rate 1.5% among 330,000; recombinant SENP7, Z-RLRGG-aminoluciferin luminescence, 40 min;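 active means inhibition above about 50% at the single test dose, limit read from the data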
# SENP6 block – inhibitors of human SENP6 protease | Q9GZR1 | Recombinant SENP6 catalytic domain, aminoluciferin luminescence | inhibition, % at 10 µM | hit rate 1.8% among 330,000 | AID 2599;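 active means inhibition above about 50% at the single tested dose, limit read from the data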
# Target sequence (Q9GZR1 628-1112 limits assumed): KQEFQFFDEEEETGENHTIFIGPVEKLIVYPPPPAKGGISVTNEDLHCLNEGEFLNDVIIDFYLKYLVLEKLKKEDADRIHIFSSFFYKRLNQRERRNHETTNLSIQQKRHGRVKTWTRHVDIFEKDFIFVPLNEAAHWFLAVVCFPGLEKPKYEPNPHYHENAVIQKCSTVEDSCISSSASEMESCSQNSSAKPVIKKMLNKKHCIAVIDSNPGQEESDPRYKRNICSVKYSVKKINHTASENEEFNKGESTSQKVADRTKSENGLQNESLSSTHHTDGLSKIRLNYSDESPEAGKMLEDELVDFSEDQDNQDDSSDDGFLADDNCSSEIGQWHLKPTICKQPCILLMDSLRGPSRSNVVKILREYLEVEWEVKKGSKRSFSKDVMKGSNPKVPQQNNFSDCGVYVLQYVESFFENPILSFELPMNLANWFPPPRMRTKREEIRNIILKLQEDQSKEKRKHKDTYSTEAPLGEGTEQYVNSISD
# Platelet DG rel – platelet dense granule release activity; human platelet-rich plasma, SFLLRN dense granule ATP release, luminescence; inhibition, %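 (compounds screened at 7.5 µM in platelet-rich plasma)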; hit rate 0.22% among 300,000;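 active means mean replicate score, as percent of positive control, at or above 50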
# HSP90 inh – blocks HSP90-mediated luciferase refolding in reticulocyte lysate; Rabbit reticulocyte lysate, luciferase refolding luminescence, 3 h; inhibition, % at 5.6 µM; hit rate 0.91% among 290,000; AID 1789;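 active means inhibition above the screen-wide mean plus 3 SD, computed separately per campaign, cut at about 16% in these data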;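 further: inhibitors lower the luminescence because luciferase stays unfolded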
# SENP8 block-1 – blocks human SENP8 cleavage of Nedd8 substrate; recombinant SENP8, Nedd8 substrate fluorescence; Q96LD8; hit rate 0.64% among 360,000; inhibition, % at 20 µM; in the data active means inhibition mostly above about 40%, no sharp cut-off; inactive means mostly below about 27%
# SENP8 block-2 – inhibitors of human SENP8 protease; purified SENP8, Z-RLRGG-aminoluciferin cleavage, luminescence; hit rate 1.2% among 330,000; inhibition, % at 10 µM; Q96LD8; in the data active means inhibition above about 50%
# SENP8 inh conf – SENP8 (human) inhibition, single concentration confirmation. shares compounds with SENP8 block-1. purified SENP8, Nedd8-AMC/pro-Nedd8 cleavage fluorescence, 30 min. inhibition, % at 25 µM. hit rate 15% among 1,400; in the data active means inhibition mostly above about 39%, no sharp cut-off; inactive means mostly below about 34%
# A number is an active result; i = inactive; nt = no result shown. Rows were chosen to be rich in hits. Some 2.8% of all compounds tested hit in one or more screens of this group.
SMILES,SENP7 inh,SENP6 block,Platelet DG rel,HSP90 inh,SENP8 block-1,SENP8 block-2,SENP8 inh conf
Cc1nonc1C(=O)N/N=C/c1ccncc1,i,i,i,i,i,i,nt
O=C(O)CN1C(=O)/C(=C/C=C/c2ccccc2)SC1=S,i,i,i,i,i,i,nt
COc1ccc(CCNC(=O)CSc2n[nH]c(N)n2)cc1OC,i,i,i,i,i,i,nt
O=C(Nc1ccc(NC(=O)c2ccc3c(c2)OCCO3)cc1)c1ccccc1,i,i,i,i,i,i,nt
Cc1ccccc1NNC(N)=S,i,i,i,i,50.6,i,i
O=C(Nc1cccnc1N1CCOCC1)c1cc2ccccc2oc1=O,i,i,i,nt,i,i,nt
Cc1ccc(NC(=O)Nc2ccc(F)cc2)nc1,i,i,i,i,i,i,nt
CCn1c(O)c(C=NCc2ccccc2)sc1=S,i,i,i,i,i,i,nt
CC(C)[C@H](NC(=O)N1c2ccccc2NC(=O)[C@@H]1C(C)C)C(=O)N1CCC(C(=O)O)CC1,i,i,i,i,44.9,i,i
c1ccc(OCCSc2nc3ccccc3o2)cc1,i,i,i,i,i,i,nt
Cc1ccccc1NC(=O)Nc1ccccc1C(N)=O,i,i,i,i,i,i,nt
CC(=O)Oc1ccc2c(c1)CCC1C2CCC2(C)C(OC(C)=O)CCC12 (stereo not given),nt,nt,nt,nt,46.7,nt,i
COc1ccc(-c2noc(C3CCCN(C(=O)c4ccccc4)C3)n2)cc1 (stereo not given),i,i,i,i,i,i,nt
COC(=O)c1ccccc1S(=O)(=O)N1CCC(C(=O)Nc2ccc(N3CCOCC3)cc2)CC1,i,i,nt,nt,i,i,nt
CC(O)/C=C/C1OC(=O)CC1Nc1ccc(C=O)cc1 (stereo not given),i,i,i,i,52.0,i,i
O=c1cc(-c2ccc([N+](=O)[O-])cc2)c2cc3c(cc2[nH]1)OCCO3,i,i,i,i,42,i,i
CC(=O)c1c(C)[nH]c(C(=O)OCC(=O)NCc2cccs2)c1C,i,i,nt,nt,i,i,nt
O=c1[nH]c(N/N=C/c2ccccc2)nc2ccccc12,i,i,i,i,i,i,nt
COc1ccc(Cl)cc1S(=O)(=O)NC(C)C(=O)NCCN1CCOCC1 (stereo not given),nt,nt,nt,nt,i,nt,nt
Cc1c(N=C2N=C(NC(=O)c3cccs3)c3ccccc32)c(=O)n(-c2ccccc2)n1C,i,i,i,i,59.8,i,i
CC1(c2ccccc2)CC(C)(C)n2c(O)c(C3=NC(=S)NC3=O)c3cccc1c32 (stereo not given),i,i,i,i,49.9,i,i
CCCCOC(=O)c1ccc(OC(=O)c2cccnc2)cc1,i,i,i,i,i,i,nt
COc1cc(NC(=O)C2CCCCN2)ccc1OCC(C)C (stereo not given),i,i,i,i,27.2,i,i
COc1ccc(C(=O)CSc2nnc(C(CO)NC(=O)c3ccc(OC)cc3)n2C)cc1 (stereo not given),i,i,i,i,72.8,i,i
Cc1ccc(/C=C/C(=O)c2ccc(O)cc2)cc1,59.3,85.8,i,i,41.5,62.8,i
SMILES,SENP7 inh,SENP6 block,Platelet DG rel,HSP90 inh,SENP8 block-1,SENP8 block-2,SENP8 inh conf
Clc1nssc1=Nc1ccc(Br)cc1,nt,nt,i,i,44,nt,i
O=C(C[C@H]1C[C@@H]2c3cc(NC(=O)c4ccc5c(c4)OCO5)ccc3O[C@@H]2[C@H](CO)O1)NCc1cc(F)ccc1F,nt,nt,nt,nt,i,nt,nt
CCOc1ccccc1C(=O)N(CCC(=O)OC)c1ccccn1,i,i,i,i,43,i,i
O=C(/C=C/NNC(=O)c1ccc(Cl)cc1)c1ccccc1,i,i,i,i,39.0,i,i
Fc1cccc(Nc2ncnc3sccc23)c1,i,i,i,i,i,i,nt
C[N+]1(C)CCC(=C2c3ccccc3CC(=O)c3sccc32)CC1,i,i,i,i,75.1,i,55.9
Nc1cccc2nsnc12,i,i,i,i,48,i,i
N#CC(=NCc1cccnc1)C1=C(O)c2ccccc2C1=O,i,i,i,i,i,i,nt
O=C(CNC(=O)c1ccc(Cl)cc1Cl)OCCCn1c(=O)[nH]c2ccccc21,i,i,i,nt,i,i,nt
Cc1ccc(C)c(Nc2c([N+](=O)[O-])cc(C(=O)N3CC(=O)Nc4ccccc43)cc2[N+](=O)[O-])c1,i,i,i,i,60.2,i,i
CCCCCN(C(=O)CCC(=O)OCC(=O)N(CC)C1CCCCC1)c1c(N)n(CCCC)c(=O)[nH]c1=O,i,i,i,nt,i,i,nt
CC1=NN(c2ccc(S(=O)(=O)O)cc2Cl)C(=O)C1,i,i,i,i,75.6,i,i
CC(=O)Nc1cc(NC(C)=O)c(N=Nc2ccccc2)cc1C,i,i,i,i,i,i,nt
COc1cccc(-c2cc(C(=O)N3CCc4ccccc4C3)no2)c1,i,i,i,i,58,i,78
[O-]C1=N/[N+](=C/c2ccccc2Cl)CC1,i,i,i,i,50,i,i
O=C(CN1C(=O)NC2(CCCCC2)C1=O)N1CCN(S(=O)(=O)c2ccc(F)c(F)c2F)CC1,i,i,nt,nt,i,i,nt
CCc1noc(C)c1C(=O)Nc1sc(C(=O)N(C)C)c(C)c1C#N,i,i,i,i,i,i,nt
CC1(C)CC(=O)c2c(O)cc(OCC(=O)Nc3ccc(S(N)(=O)=O)cc3)cc2O1,i,i,i,i,57.2,i,i
CO/N=C(/c1nonc1N)N1CCN(c2ccc([N+](=O)[O-])cc2)CC1,i,i,i,i,41,i,i
O=C(COc1ccc(Br)cc1CO)Nc1ccc(F)cc1,i,i,i,i,41,i,i
COc1ccc(OC)c(S(=O)(=O)Nc2cccc3c(O)cccc23)c1,i,i,i,nt,47.5,i,i
CC(=O)NCC(=O)N[C@@H](CC(=O)OCc1ccccc1)C(=O)OCc1ccccc1,i,i,i,i,44,i,i
COCc1cc([C@@H]2C[C@H]3CN(c4ccccc4)C(=O)[C@]34CCCN24)ccc1OC,i,i,i,i,42,i,i
Cc1c(NC(=O)c2cccs2)cccc1NC(=O)c1cccs1,i,i,i,i,i,i,nt
CCNC(=O)C1CCCN(C(=O)Cc2ccc3ccccc3c2)CC1 (stereo not given),nt,nt,nt,nt,i,nt,nt
CN(C(=O)Cc1c(C(=O)O)n(C)c2ccccc12)c1cccc(C(F)(F)F)c1,i,i,i,i,i,i,nt
Nc1cc([N+](=O)[O-])cc2oc(-c3ccccc3)cc12,i,i,i,i,35.8,i,i
